We go through 40 compounds from PubChem BioAssay (EPA / NIEHS).

The structures appear in SMILES notation. Activity calls are given as the source filed them. The calls were made as follows: active = hit-call score of the fitted dose curve at least 0.9, where 1 is the maximum; inactive = score below 0.9.

Read-out in the assay: Tumor necrosis factor receptor superfamily member 6 (Homo sapiens) (UniProt P25445)
The experiment in a line: LTEA_HepaRG_FAS: Life Technologies and Expression Analysis (LTEA) Assay for Fas cell surface death receptor (FAS) using HepaRG (AID 2283447). As to conditions: mRNA level, 48 h; actives raise or lower the signal. On the procedure: LTEA_HepaRG is a cell based, multiplexed-readout assay that uses HepaRG, a human liver cell line, with measurements taken at 48 hours after chemical dosing on a 96-well plate.LTEA_HepaRG_FAS is one of 102 assay component(s) measured in the LTEA HepaRG cell culture assay. It is a marker of Cell proliferation, survival, death.Data from the assay component LTEA_HepaRG_FAS was analyzed into 1 endpoint. This assay endpoint, LTEA_HepaRG_FAS, was analyzed with bidirectional fitting relative to DMSO as the negative control and baseline of activity. Using a type of inducible reporter, measures of mRNA induction for gain or loss-of-signal activity can be used to understand regulation of transcription factor activity. To generalize the intended target to other relatable targets, this assay endpoint is annotated to the cytokine receptor intended target family, where the subfamily is TNF receptor.
A total of 1060 chemcials from the ToxCast library were tested in eight-point concentration-response experiments. Cell culture and cytotoxicity assays were conducted at Thermo Fisher Scientific's Custom Services facility (Madison, WI). A single lot of human HepaRG cells (Thermo Fisher Scientific, Frederick, MD) was used for the cell culture experiments. 96-well format collagen type I coated plates of human HepaRG cells were prepared using established methods. Briefly, cryopreserved HepaRG cells were thawed, plated at a density of approximately 100,000 cells/well in HepaRG Thaw, Plate, and General Purpose media (HPRG770, Thermo Fisher Scientific), and incubated for 48 hours. 0.5% DMSO was selected as vehicle control to balance the requisite need of DMSO in HepaRG cultures to maintain differentiation (for example, baseline metabolism, proportions of hepatocytes vs. cholangiocytes), while enabling further hepatic receptor pathway activation (for example, PXR and CAR) in response to chemical exposure. 48 hours after plating, the culture medium was replaced with HepaRG Serum-Free Incudtion Media. Cells were exposed to each test chemical in duplicate and maintained in CO2 incubators for another 48 hours. Chemical plates were thawed to room temperature and 200x concentrations of treatment groups were prepared. 8-point conentration-reponse curves were made with the highest exposure at 100 uM, followed by half-log dilutions, all in 0.5% DMSO. Each test plate contained variouse controls, induction positive controls (1mM phenobarbital), cytotoxicity positive controls ([…] aflatoxin B1), vehicle controls (0.5% DMSO), and total lysis controls (0.5% DMSO). Cell morphology images were taken using an Essen IncuCyte FLR automated microscope, with six 96-well plates imaged in about 24 minutes. Images were captured and exported and JPEG files. Spent culture media was transfered to black-well plates for the LDH assay, and remaining media was sorted at -80 C for later use. Cells were treated with RLT buffer and frozen until shipped for gene expression analysis. Total RNA was isolated from the cell suspension in 75 uL of Buffer RLT (Qiagen, Germantown, MD 20874) by Quintiles/Expression Analysis (Durham, NC) using a custom isolation procedure. Total RNA from each plate well was transferred to a preamplification plate. Fluidigm's 96.96 Dynamic ArrayTM (Fluidigm, Amsterdam, the Netherlands) technology was used for gene expression analyses by quantitative reverse transcription polymerase chain reaction (qRT-PCR, performed by Quintiles/Expression Analysis, Durham, NC)89. Standard TaqManTM Assays (Applied Biosystems/ThermoFisher Scientific, Foster City, CA) were used to assess the expression of 93 genes selected based on their selectivity and sensitivity to important hepatic receptors known to be modulated by environmental chemicals; importance in human hepatocyte functionality; and hepatotoxicity. […]
Consider `CO[C@@H]1[C@H](OC(=O)NC(=O)CCl)CC[C@]2(CO2)[C@H]1[C@@]1(C)O[C@@H]1CC=C(C)C`, for which the compound was classed as inactive. Same read-out and setting: the entry for `OCCCl` is “inactive”. What is called AC50 is the concentration giving half of the maximal activity seen. For the compound `Nc1ccc(Cl)cc1N`, the AC50 is 13.3 µM (active). Consider `CN(C)C(=O)Nc1ccc(Cl)cc1`, for which the outcome was inactive. Still for that read-out and setting: as for `CN(C)c1ccccc1`, the entry is “inactive”. For `Cn1cc(-c2ccccc2)c(=O)c(-c2cccc(C(F)(F)F)c2)c1`, the result was inactive. With `c1ccc(C2CO2)cc1` (stereo not given), the compound was called inactive. Consider `Clc1ccc(Cl)c(Cl)c1`, for which the compound was classed as inactive. Same read-out and setting: the entry for `Clc1ccccc1Cl` is “inactive”. Regarding `N#CC(Br)Br`, the compound was called inactive. `COP(=S)(OC)SCN1C(=O)c2ccccc2C1=O`: the outcome was inactive. Still for that read-out and setting: the entry for `CCCCCOC(=O)c1ccccc1C(=O)OCCCCC` is “inactive”.

For `CC(C)N(Cc1ccccc1)C(=O)C(C)(C)C`, the result was inactive. In the case of `C=CCc1ccc2c(c1)OCO2`, the call was inactive. For the compound `OCCOCCO`, the call was inactive. As to `COc1cc(C=O)cc2c1[C@H](COC(N)=O)[C@]1(OC(C)=O)ON2C[C@H]2[C@@H]1N2C(C)=O`, the AC50 was 88.1 µM (active).

As to `Clc1ccc(C(c2ccc(Cl)cc2)C(Cl)Cl)cc1`, the compound was called inactive.

With `Oc1ccc2ccc3cccc4ccc1c2c34`, the compound was called inactive. On to `OCCCBr`, for which the result was inactive. For `O=[N+]([O-])c1ccc(Oc2ccc(Cl)cc2Cl)cc1`, the call was inactive. Take `CCCCC(CC)COC(=O)c1ccc(C(=O)OCC(CC)CCCC)c(C(=O)OCC(CC)CCCC)c1` (stereo not given): the compound was classed as inactive.

As for `CS(=O)(=O)NC(=O)c1cc(Oc2ccc(C(F)(F)F)cc2Cl)ccc1[N+](=O)[O-]`, the compound was called inactive.

On to `CC(C)(C)OOC(C)(C)CCC(C)(C)OOC(C)(C)C`, for which the result was inactive. For the compound `Cc1ccc([N+](=O)[O-])cc1`, the call was inactive. Still for that read-out and setting: the entry for `O=[N+]([O-])C(Br)(CO)CO` is “inactive”; for `CC(C)(C)OOC(=O)c1ccccc1` it is “inactive”; for `CC(C)COC(=O)c1ccccc1C(=O)OCC(C)C` it is “inactive”.

On to `Cc1cccc(N)c1N`, for which the result was inactive.

`CCOc1cccc(C2(N3CCN(c4ccccc4)CC3)CCC(C)CC2)c1` (stereo not given): the compound was called inactive. In the case of `Nc1ccc([N+](=O)[O-])cc1`, the result was inactive. On to `C[N+](C)(C)CC1CO1` (stereo not given), for which the compound was called inactive. Still for that read-out and setting: as for `CCNS(=O)(=O)C(F)(F)C(F)(F)C(F)(F)C(F)(F)C(F)(F)C(F)(F)C(F)(F)C(F)(F)F`, the entry is “inactive”; as for `CNC(=O)Oc1cccc2c1OC(C)(C)C2`, “inactive”; as for `[As]#[In]`, “inactive”.

As to `Oc1ccccc1Cl`, the outcome was inactive. With `Cc1cc(N=Nc2ccccc2C)ccc1N`, the concentration at half-maximal activity (AC50) was 3.37 µM (active). For `c1ccc(NNc2ccccc2)cc1`, the compound was classed as inactive.

On to `CCN(CC)N=O`, for which the result was inactive.

Turning to `Cc1ccc(N)c(N)c1`, the call was inactive.

With `O=P(OCCCl)(OCCCl)OCCCl`, the outcome was inactive.
